Results published in PubChem BioAssay (EPA / NIEHS).
“And” between values parts separate entries of the source, which are not always exact repeats. Equal values may be shown once. Records with an inconclusive call do not appear. The source made the active and inactive calls. The calls were made as follows, unless noted: active = hit-call score of the fitted dose curve at least 0.9, where 1 is the maximum; inconclusive = response in the unintended direction; inactive = score below 0.9.

Columns and labels:
[1] = Tanguay_ZF_120hpf_TRUN_legacy: (Legacy) Oregon State University Tanguay Lab 120 Hour Post-fertilization zebrafish Assay for Truncated Body (AID 2283655)
Summary of the method: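 Single dechorionated zebrafish embryos received test chemical from 6 hpf in 0.64% DMSO, kept at 28C. At 120 hpf, brightfield inspection noted any truncated body.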

[2] = tested on: Thyroperoxidase (TPO), gene 54314; assay: CCTE_Simmons_AUR_rTPO: CCTE's Amplex UltraRed Assay for Thyroperoxidase (TPO) Inhibition, Simmons Lab (AID 2283662);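 as to AC50: potency for loss of signal meaning inhibition of peroxidase activity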
Summary of the method: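 Endpoint is decreased Amplex UltraRed fluorescence after a 30-min, 37C reaction of rat thyroid microsomes with 300 uM H2O2. Eight test concentrations (5 nM–87.5 uM final) in 0.5% DMSO, three biological replicates each.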

[3] = Tanguay_ZF_120hpf_TR_legacy: (Legacy) Oregon State University Tanguay Lab 120 Hour Post-fertilization zebrafish Assay for Touch Response (AID 2283667)
Summary of the method: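 Binary touch-response call at 120 hpf, analysed as gain of signal versus DMSO baseline. Wild-type 5D larvae, static exposure at 28C, 0.64% DMSO final; 5uM trimethyltin chloride as positive control.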

[4] = CCTE_Padilla_ZF_144hpf_TERATOSCORE: (Legacy) CCTE's 144 Hour Post-fertilization zebrafish Assay Teratoscore, Padilla Lab (AID 2283679; active = hit-call score of the fitted dose curve at least 0.9, where 1 is the maximum; inactive = score below 0.9;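 as to AC50: zebrafish embryos with chorions exposed by immersion from 6-8 hpf to 5 dpf with daily renewal; teratogenicity score from eye scoring of death hatching and malformations at 144 hpf; higher score means more developmental defects relative to DMSO baseline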)
Summary of the method: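 Larvae scored by eye at 144 hpf for death, hatching and malformations after a day in clean Hanks'. Before that, daily-renewed exposure at 80 uM (0.4% DMSO, 26C) from roughly 6-8 hpf through 5 dpf, 4 embryos per chemical.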

[5] = Tanguay_ZF_120hpf_ActivityScore_legacy: (Legacy) Oregon State University Tanguay Lab 120 Hour Post-fertilization zebrafish Assay Score for Activity (AID 2283742);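 as to AC50: dechorionated Tropical 5D wild-type zebrafish embryos held singly per well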
Summary of the method: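 Dechorionated 5D embryos, one per well, static exposure 6–120 hpf, 28C, sealed and dark; final DMSO 0.64% (vol/vol). Brightfield binary scoring of mortality plus 18 endpoints; gain-of-signal fit versus DMSO baseline.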

[6] = target: Luciferin 4-monooxygenase (Photinus pyralis) (UniProt P08659); assay: CCTE_Simmons_QuantiLum_inhib_2: CCTE's Firefly Luciferase Inhibition Assay, Simmons Lab (AID 2283767);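 as to AC50: potency for inhibitors that lower luciferase luminescence relative to DMSO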
Summary of the method: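 Eight-point titrations of each chemical, 5 nM–87.5 uM final in 0.5% DMSO, were run in three biological replicates against recombinant luciferase for 30 min at 37C. Bioluminescence signal loss, read on reagent injection, gave the inhibition endpoint.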

[7] = Tanguay_ZF_120hpf_NC_legacy: (Legacy) Oregon State University Tanguay Lab 120 Hour Post-fertilization zebrafish Assay for Notochord and Tail Malformation (AID 2283656)
Summary of the method: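 Binary notochord-distortion calls, made by brightfield inspection, form the read-out; activity is fitted in the positive direction against DMSO. Exposure ran statically from 6 to 120 hpf at 28C with 0.64% DMSO.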

[8] = STM_H9_OrnithineISnorm_perc: Stemina devTOX quickPredict H9 human embryonic stem cell (hESC)-based Assay for Ornithine (ORN) Metabolite Biomarker, Normalized (AID 2283712; active = hit-call score of the fitted dose curve at least 0.9, where 1 is the maximum; inactive = score below 0.9;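 also: ornithine released into spent medium during last day measured by mass spectrometry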)
Summary of the method: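 Metabolite endpoint from spent media of pluripotent H9 cells treated 72 h with daily re-feeding; ornithine measured by UPLC-HRMS against its 13C spike-in and referenced to the median 0.1% DMSO vehicle response.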

[9] = STM_H9_OrnCyssISnorm_ratio: Stemina devTOX quickPredict H9 human embryonic stem cell (hESC)-based Assay for Ornithine (ORN):Cystine (CYSS) Ratio (AID 2283714)
Summary of the method: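 UPLC-HRMS of spent media: ORN/CYSS ratio of internal-standard-normalized percentages, DMSO (0.1%) baseline. Pluripotent H9 hESCs, 72h exposure, daily re-dosing with fresh media; last 24h media collected.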

[10] = CEETOX_H295R_MTT_cell_viability: Viability Assessment in the CeeTox HT-H295R MTT Assay (AID 2283718; active = hit-call score of the fitted dose curve at least 0.9, where 1 is the maximum; inactive = score below 0.9;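 as to AC50: curve fitted both ways so AC50 may mark viability loss or gain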)
Summary of the method: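 Human H295R adrenal cells, prestimulated 48 h with 10 uM forskolin, were exposed 48 h to chemicals in 0.1% DMSO. Viability was measured in the same wells by MTT (0.5 mg/ml, 4 h, 37 C), absorbance 570/650 nm, as percent of controls.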

[11] = read-out: solute carrier (SLC10A1), SLC10A1 (gene 6554); assay: LTEA_HepaRG_SLC10A1: Life Technologies and Expression Analysis (LTEA) Assay for solute carrier (SLC10A1) using HepaRG (AID 2283657; active = hit-call score of the fitted dose curve at least 0.9, where 1 is the maximum; inactive = score below 0.9); conditions: mRNA level, 48 h; actives raise or lower the signal
Summary of the method: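 HepaRG, 48 h exposure, 8-pt half-log curve from 100 uM in 0.5% DMSO, duplicates. Read-out: TaqMan qRT-PCR of SLC10A1 mRNA, normalized to three housekeeping genes. Gain/loss fit vs DMSO baseline.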

[12] = read-out: matrix metalloproteinase-1 (MMP1), MMP1 (gene 4312); assay: LTEA_HepaRG_MMP1: Life Technologies and Expression Analysis (LTEA) Assay for matrix metalloproteinase-1 (MMP1) using HepaRG (AID 2283658; active = hit-call score of the fitted dose curve at least 0.9, where 1 is the maximum; inactive = score below 0.9); conditions: mRNA level, 48 h; actives raise or lower the signal
Summary of the method: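 In this screen, human liver HepaRG cultures receive each chemical in duplicate for 48 h (top 100 uM, 0.5% DMSO). MMP1 expression is then quantified by TaqMan qRT-PCR with ACTB/GAPDH/POLR2A normalization.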

[13] = read-out: Cytochrome P450 (CYP24A1_1), CYP24A1 (gene 1591); assay: LTEA_HepaRG_CYP24A1_1: Life Technologies and Expression Analysis (LTEA) Assay for Cytochrome P450 (CYP24A1_1) using HepaRG (AID 2283671; active = hit-call score of the fitted dose curve at least 0.9, where 1 is the maximum; inactive = score below 0.9); conditions: mRNA level, 48 h; actives raise or lower the signal
Summary of the method: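 Readout is CYP24A1 transcript level by qRT-PCR, normalized to three housekeeping genes, with gain or loss of signal fitted against 0.5% DMSO. Human HepaRG cells received compound for 48 h at up to 100 uM.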

Measured: AC50

Chain of Luciferin 4-monooxygenase (Photinus pyralis) (P08659 whole entry, looked up): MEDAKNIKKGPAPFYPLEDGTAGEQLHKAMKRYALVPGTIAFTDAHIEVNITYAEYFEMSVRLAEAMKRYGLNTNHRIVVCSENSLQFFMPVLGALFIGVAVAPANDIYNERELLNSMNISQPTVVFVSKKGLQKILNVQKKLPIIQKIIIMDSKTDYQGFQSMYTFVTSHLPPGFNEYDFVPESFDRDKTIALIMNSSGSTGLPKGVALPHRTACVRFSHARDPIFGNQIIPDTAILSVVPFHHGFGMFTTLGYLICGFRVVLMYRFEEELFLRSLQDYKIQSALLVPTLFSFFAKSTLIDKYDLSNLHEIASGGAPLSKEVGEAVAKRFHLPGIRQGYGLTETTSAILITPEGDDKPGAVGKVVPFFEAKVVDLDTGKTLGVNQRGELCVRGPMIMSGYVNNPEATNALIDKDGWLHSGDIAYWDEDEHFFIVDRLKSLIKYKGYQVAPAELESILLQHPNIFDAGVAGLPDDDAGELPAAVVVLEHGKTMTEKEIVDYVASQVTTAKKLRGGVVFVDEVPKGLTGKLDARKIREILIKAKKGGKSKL

Oc1cc2ccccc2c2ccccc12
active: [1] 38.3 µM | [2] 1.72 µM | [3] 38.8 µM | [4] 4.98 µM | [5] 31.4 µM | [6] 30.1 µM

Cc1oc(-c2ccccc2)nc1CCOc1ccc(C[C@H](Nc2ccccc2C(=O)c2ccccc2)C(=O)O)cc1
active: [2] 27.5 µM | [4] 5.11 µM | [5] 33.2 µM
inactive: [1] | [3] | [6]

CCN(CC)CCNc1ccc(CNC=O)c2sc3ccc(OC)cc3c(=O)c12
active: [2] 24.9 µM | [4] 57.8 µM | [8] 7.85 µM | [9] 5.78 µM
inactive: [1] | [7] | [3] | [5] | [6]

CCCCCCCCC(=O)O
inactive: [1] | [7] | [3] | [10] | [5]

C#C[C@]1(O)CC[C@H]2[C@@H]3CCC4=CC(=O)CC[C@@H]4[C@H]3CC[C@@]21C
inactive: [1] | [12] | [3] | [13] | [5]
active: [11] 9.92 µM | [2] 64.9 µM | [4] 16.1 µM | [8] 74.6 µM | [9] 74.8 µM | [10] 2.31 µM

NC(=O)N(O)[C@@H]1C=C[C@H](Oc2cccc(Oc3ccc(F)cc3)c2)C1
inactive: [1] | [3] | [10] | [5]
active: [2] 6.75 µM | [4] 14.9 µM | [6] 16.7 µM

CC1=C(/C=C/C(C)=C/C=C/C(C)=C/C(=O)O)C(C)(C)CCC1
inactive: [6]
active: [1] 0.168 µM | [2] 25 µM | [3] 0.0914 µM | [4] 0.0081 µM | [8] 0.0785 µM | [9] 0.00532 µM | [10] 1.21 µM | [5] 0.34 µM

CCC(=C(c1ccc(O)cc1)c1ccc(OCCN(C)C)cc1)c1ccccc1
active: [2] 9.22 µM and 8.64 µM | [4] 7.87 µM
inactive: [1] | [3] | [10] | [5] | [6]

O=c1c(-c2ccc(O)cc2)coc2cc(O)ccc12
inactive: [1] | [7] | [3] | [4] | [10] | [5]
active: [2] 9.2 µM | [6] 8.1 µM

c1ccc2c(c1)ccc1ccccc12
inactive: [1] | [3] | [4] | [5]
active: [8] 88.8 µM | [9] 78.7 µM

ClC1=C(Cl)C(Cl)(Cl)C(Cl)=C1Cl
active: [4] 4.87 µM
inactive: [1] | [11] | [12] | [13] | [5]

CCCCC(CC)COC(=O)CCCCC(=O)OCC(CC)CCCC (stereo not drawn)
inactive: [1] | [7] | [3] | [4] | [5]

Nc1cccc2c(N)cccc12
inactive: [1] | [3] | [8] | [9] | [10] | [5]
active: [2] 2.06 µM | [4] 48.9 µM | [6] 10.6 µM

CCCCCCCCCCCCN1CCCC1=O
active: [1] 34.7 µM | [2] 17.4 µM | [4] 8.11 µM | [5] 45.8 µM | [6] 31.1 µM
inactive: [3]

CCCCCCCC(=O)O
inactive: [1] | [7] | [3] | [5]

CCCOC(=O)c1ccc(O)cc1
inactive: [7] | [10]
active: [1] 32.9 µM | [3] 41.5 µM | [4] 14.9 µM | [5] 43.3 µM

O=[N+]([O-])c1ccc(O)cc1
inactive: [1] | [7] | [3] | [10] | [5]
active: [4] 64.4 µM and 59 µM

CN1CCN(c2ccccc2/C=C2\SCCN(c3ccc(Cl)c(Cl)c3)C2=O)CC1
inactive: [1] | [2] | [5] | [6]
active: [4] 5.38 µM | [8] 6.56 µM | [9] 7.71 µM

CC(C)(C)c1cc(C(C)(C)C)c(O)c(C(C)(C)C)c1
active: [2] 2.65 µM | [4] 7.36 µM
not listed: [7] | [8] | [9] | [10]
inactive: all other assays above

COc1ccc([N+](=O)[O-])cc1N
inactive: [1] | [3] | [8] | [9] | [10] | [5] | [6]
active: [2] 3.52 µM

Cc1cc(CCN2CCN(c3nsc4ccccc34)CC2)cc2c1NC(=O)CC2(C)C
active: [1] 3.08 µM | [7] 4.88 µM | [3] 6.3 µM | [4] 1.64 µM | [8] 5 µM | [9] 7.94 µM | [10] 11.1 µM | [5] 3.78 µM

O=C(OCCOCCOC(=O)c1ccccc1)c1ccccc1
active: [4] 1.74 µM
not listed: [2] | [6] | [7] | [10]
inactive: all other assays above

CC(C)(C)c1ccc(O)c(C(C)(C)C)c1
active: [2] 13.6 µM | [4] 7.38 µM | [5] 0.00448 µM
inactive: [1] | [3] | [6]

N#C[C@@H]1CC(F)(F)CN1C(=O)CNC1CC2CCC(C1)N2c1ncccn1 (stereo partly drawn)
active: [2] 36.6 µM
inactive: [1] | [8] | [5] | [6]
